aSyn 5UTR inh = 5' untranslated region of α-synuclein, MLPCN primary screen; inhibition, % (tested at 7.5 µM); alpha-synuclein 5'UTR reporter, inhibitor activity; 300,000 compounds, 0.82% hits; in the data active = inhibition above about 60%;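 also: H4 neuroglioblastoma cells stably carrying SNCA 5'UTR luciferase fusion; 0% = DMSO wells and 100% = positive control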
APP transl inh = APP translation inhibition. inhibition, % at 2 µM. SH-SY5Y APP 5'UTR-luciferase reporter, luminescence. 190,000 compounds, 0.82% hits. AID 1285;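 active = inhibition above a set limit, derived from the sample mean plus 3 SD, cut at about 45% in these data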
Ba/F3 V617F tox = lowers viability of Ba/F3 cells expressing EpoR and JAK2V617F; ATP luminescence; inhibition, % at 5.6 µM; 220,000 compounds, 1.1% hits; AID 1446;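 active = inhibition above the campaign mean plus 3 SD over all tested compounds, cut at about 24% in these data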;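 also: cytokine-independent growth of Ba/F3 cells driven by EpoR plus mutant JAK2; 0% = DMSO-treated cells and 100% = JAK inhibitor I control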
BaF3 parental = parental Ba/F3 viability inhibition as JAK2V617F counter-screen; 220,000 compounds, 1.1% hits; AID 1486; inhibition, % at 5.6 µM; CellTiter-Glo ATP luminescence;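 active = inhibition above a per-campaign cutoff, the mean inhibition of all tested compounds plus 3 SD, cut at about 27% in these data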;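 also: 0% = DMSO wells and 100% = JAK Inhibitor I control wells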
IEC-6 cytotox = counter-screen for KLF5 inhibitors: cytotoxicity in IEC-6 cells; inhibition, % at 5 µM; 290,000 compounds, 0.78% hits; AID 1825; IEC-6 cytotoxicity, luminescence viability; in the data active = inhibition above about 22%;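 also: 0% = plate median of test compound wells and 100% = cytotoxic reference compound wells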
KLF5 inh = inhibitors of KLF5 expression; 290,000 compounds, 0.23% hits; inhibition, % at 5 µM; AID 1700; DLD-1 KLF5 promoter-luciferase reporter, luminescence;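 active = inhibition above a per-plate limit of that plate's mean compound inhibition plus 3 SD, cut at about 60% in these data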;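 also: 0% = DMSO wells and 100% = LY294002 at 200 µM; higher means less KLF5 promoter-driven luciferase light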
Starred values were filed as active, the others as inactive; u = inconclusive; x = no result given. Most compounds without a hit are left out; they make up all but 2.2% or so of the library.

SMILES	aSyn 5UTR inh	APP transl inh	Ba/F3 V617F tox	BaF3 parental	IEC-6 cytotox	KLF5 inh
CC(OC(=O)COc1ccccc1Cc1ccccc1)C(=O)N(C)c1ccccc1 (stereo unspecified)	-2	x	x	x	x	x
Cc1noc(C)c1S(=O)(=O)N1CCC(C(=O)NCCN2CCC(C)CC2)CC1	-7	61*	2	7	1	-18
CC1(C(=O)OCC(=O)Nc2nc(-c3ccc(F)c(F)c3)cs2)CC1(Cl)Cl (stereo unspecified)	-23	x	x	x	2	-47
Brc1ccc(-c2cn3nc4c(nc3n2)CCCC4)cc1	93*	-186	-2	2	8	-103
CCOc1[nH]n(-c2ccccc2)c(=O)c1C=NCc1ccncc1	14	49*	8	8	7	-24
Cc1cc(-c2ccc(N3CCOCC3)cc2)nc2ccccc12	-307	-90	3	8	12	-46
CCn1c(SCc2nc(-c3ccccc3)no2)nnc1-c1ccco1	-32	3	-2	5	-3	7
O=C(NCC(c1cccs1)N1CCOCC1)c1ccc(Cl)cc1 (stereo unspecified)	-100	x	x	x	x	x
Cc1cc(C)c2nc(Cl)c(CN(Cc3ccco3)C(=O)Nc3ccccc3C)cc2c1	15	57*	2	3	8	-62
C#CC[N+]1(CC#Cc2ccccc2)CCCC1	9	-14	40*	45*	6	-11
CC1(C)CC(=NNC(=O)c2n[nH]c3c2CCC3)CC(C)(C)N1	-26	82*	1	3	3	-5
COc1ccc(C(=O)/C=C/C(=O)N(CC(=O)NC2CCCCC2)Cc2ccccc2OC)c(O)c1	-36	75*	-3	3	-4	-21
COc1ccccc1-c1ccc(SCc2ccc([N+](=O)[O-])cc2)nn1	11	-1	-1	2	0	-14
Cc1[nH]c2ccccc2c1/C=N/n1cnnc1	9	-5	-1	4	4	-5
Cc1sc2ncnc(NCc3ccccc3)c2c1C	44	-5	13	35*	9	5
Cc1ccc(N(C)S(=O)(=O)c2cc(-c3cnc(C4CC4)o3)ccc2C)cc1	9	x	x	x	3	2
O=C(/C=C/c1cccs1)Nc1cccc(NC(=O)/C=C/c2cccs2)n1	-181	-45	2	6	9	-109
COC(=O)C1(C)CCC(C(=O)Nc2ccccc2)C1(C)C (stereo unspecified)	62*	x	x	x	x	x
CC1(C(=O)NNC(=O)c2ccc(=O)oc2)CC1Br (stereo unspecified)	-5	x	0	28*	-3	4
C/C(=N\NC(=O)c1cc(-c2cccnc2)nc2ccccc12)c1ccccc1O	86*	56*	-1	6	10	-12
c1ccc(N2CCN(c3nnnn3-c3ccccc3)CC2)cc1	-19	48*	-2	2	-5	8
CC1=CC(C)(C)N(S(=O)(=O)c2ccc(C)cc2)c2ccc(C)cc21	40	50*	51*	37*	10	45
CC(C)(C)OC(=O)N1CCC[C@H]1C(=O)Nc1ccc(C#N)cc1	-12	x	x	x	-7	1
COCCNc1nc(-c2cc(-c3ccc(Cl)cc3)on2)cc(C(C)C)n1	8	x	x	x	x	x
Cc1ccc(-n2nc(C)c3c(C)c(CCC(=O)Nc4ccc(CN5CCCC5)cc4)c(C)nc32)cc1	104*	x	2	3	1	-34
SMILES	aSyn 5UTR inh	APP transl inh	Ba/F3 V617F tox	BaF3 parental	IEC-6 cytotox	KLF5 inh
CCOc1ccccc1C1NC(=O)c2ccccc2O1 (stereo unspecified)	10	x	x	x	-2	-5
Nc1ccc(-c2cc3ccccc3oc2=O)cc1	106*	x	x	x	3	37
N/C(=N\OC(=O)c1cc([N+](=O)[O-])ccc1Cl)c1ccccn1	-82	x	-2	-4	-5	-53
COCCn1c(C)cc(C(=O)COC(=O)c2cc3c(s2)CCC3)c1C	-78	-18	-3	4	-2	2
COc1ccc(C2CC(c3c(O)cc(C)oc3=O)=NCCS2)c(OC)c1 (stereo unspecified)	x	93*	-3	1	6	-48
Cc1ccc(N(CC(=O)NCCSc2nc3ccccc3s2)S(=O)(=O)c2ccccc2)c(C)c1	51	-16	-1	6	-6	-37
CCOc1ccc(-n2c(=S)sc3c(=O)[nH]c(SCC(=O)C(C)(C)C)nc32)cc1	-8	7	6	8	8	8
CC(C)c1ccccc1OCC(=O)Nc1cc(S(=O)(=O)N2CCOCC2)ccc1N1CCCC1	11	x	x	x	x	x
Cc1nnc(SCC(=O)Nc2nsc(-c3ccccc3)n2)s1	-38	-23	-2	3	-6	-31
CCC(C)n1ncn(-c2ccc(N3CCN(c4ccc(OCC5COC(Cn6cncn6)(c6ccc(Cl)cc6Cl)O5)cc4)CC3)cc2)c1=O (stereo unspecified)	100*	x	4	-6	4	-33
CC(=O)c1cccc(S(=O)(=O)Nc2cccnc2)c1	0	x	x	x	2	-29
Fc1ccc(NC(=S)NCCc2ccccc2)c(F)c1F	-43	-2	42*	54*	-2	-42
S=C(c1ccc(-c2ccc(Cl)cc2)o1)N1CCCCC1	-150	-184	-1	0	-4	-165
CCc1c(C)c(C#N)c2nc3ccccc3n2c1Cl	105*	95*	-6	-3	-6	-4
O=c1c2c3c(sc2nc(N2CCNCC2)n1CCc1ccccc1)CCCCC3	-9	x	0	4	-7	-5
CN1CCN(CCCNC(=O)c2ccc(/C=C3\Oc4ccccc4N(Cc4ccccc4F)C3=O)cc2)CC1	-4	x	x	x	5	-13
COc1ccc(C(=O)NCCN2C(=O)S/C(=C\c3cccnc3)C2=O)cc1[N+](=O)[O-]	3	x	-1	0	-3	-9
Cc1ccc(NC(=S)N/N=C/c2c(Cl)cccc2Cl)c(C)c1	46	95*	70*	72*	13	18
O=C(O)c1ccccc1N=Cc1c(O)n(-c2nccs2)c(=O)c2ccccc12	-4	x	17	2	3	-15
CCOC(=O)c1ccc(N2C(=O)CC(N3CCC(Nc4ccc(F)cc4)CC3)C2=O)cc1 (stereo unspecified)	-5	17	4	49*	3	16
Cc1ccc(-c2cc(C(=O)N3CCCC3)no2)cc1	u	-208	-1	1	0	-114
CC(C)C(NC(=O)/C=C/c1cccc([N+](=O)[O-])c1)C(C)C	11	-8	-6	3	-5	-2
O=C(Cn1ncc(Cl)c(Cl)c1=O)N1CCOCC1	-62	14	-1	-8	4	-15
CCOc1cc(CNCCCN2CCOCC2)cc(Br)c1OCc1ccccc1Cl	96*	-21	11	11	6	-14
N#Cc1ccc(N2CCc3ccccc3C2)c([N+](=O)[O-])c1	81*	0	4	11	-3	-34
CCOC(=O)N1CCN(c2c(NCc3ccc(Cl)cc3)c(=O)c2=O)CC1	15	36	35*	69*	19	40
O=Nc1c2cc(-c3ccccc3)[nH]nc-2c2ccccc12	37	-101	11	10	3	-55
CCN1CCN(S(=O)(=O)c2ccc(C(C)(C)C)cc2)CC1	2	x	x	x	3	-60
CCOC(=O)C1CCCN(S(=O)(=O)c2ccc(S(=O)(=O)N(CC)CC)cc2)C1 (stereo unspecified)	-38	23	52*	69*	6	0
O=C(C1CC1)N1CCC(c2nc(-c3ccc(S(=O)(=O)NCC4CCCO4)cc3)no2)CC1 (stereo unspecified)	-24	-10	5	35*	7	-24
